From PubChem
TROY NFkB inh: inhibitors of TROY-driven NF-kB signaling, primary screen, Q293 LMP1-TROYcd cells, NF-kB luciferase, uHTS. Q293 LMP1-TROYcd NF-kB luciferase reporter, 4 h. inhibition, % at 10 µM. 360,000 compounds, 0.98% hits;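 active = compounds whose plate-normalised and pattern-corrected inhibition of the luciferase reporter signal at the single screening dose is 50% or more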
TWEAK-Fn14 inh: inhibitors of TWEAK-Fn14 signaling, primary screen, luciferase reporter cells, uHTS; TWEAK-stimulated Fn14 reporter cells, luciferase luminescence, 8 h; inhibition, % at 10 µM; 360,000 compounds, 2% hits; in the data active = inhibition above about 50%
Peg3 promoter: Peg3 promoter-driven luciferase inhibitors, primary screen, cell-based, HeLa, luciferase luminescence | HeLa PEG-Prom luciferase reporter, overnight | inhibition, % at 20 µM | 360,000 compounds, 1.7% hits | AID 588405, 2011;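 active = inhibition of at least 50% at 20 µM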
KKLEB tox: cytotoxicity in KKLEB CF airway cells, primary screen, cytotoxicity control for CF NF-kB inhibitor project, cell-based, uHTS, fluorescence assay plates; KKLEB CF airway cells viability, ATPlite luminescence, overnight; stronger effect = lower value; cells stimulated with P. aeruginosa culture filtrate; activity change (cytotoxicity), % at 5 µM; 360,000 compounds, 0.36% hits; AID 602141, 2011;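 active = corrected activity change at or below -50% at 5 µM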
HIF-2a block: HIF-2a reporter inhibitors, primary screen, luminescence, 786-0 RCC cells; 786-0 RCC cells HIF-2a reporter, luciferase luminescence, overnight; inhibition, % at 18.8 µM; AID 624352, 2012; 360,000 compounds, 0.72% hits;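 active = inhibition of the luminescence signal of 40% or more relative to plate controls, in a single-dose primary screen at 18.75 µM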
CF NFkB inh: inhibitors of PAF-induced NF-kB signaling, primary screen, cell-based, GFP fluorescence, uHTS; 360,000 compounds, 0.86% hits; KKLEB NF-kB-GFP reporter, GFP fluorescence overnight; inhibition, % at 5 µM;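 active = at least 50% inhibition at 5 µM, scaled per plate between neutral and stimulator controls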;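 note: PAF is a Pseudomonas aeruginosa culture filtrate used as stimulus; plate controls were PAF-stimulated DMSO wells for no effect and unstimulated DMSO wells for full effect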
Mdm2-MdmX confirm: retested Mdm2-MdmX interaction blockers, confirmation, cell-based, luminescence, single concentration, set 2. shares compounds with HIF-2a block. AID 504601, 2011. SaOS-2 split-luciferase Mdm2/MdmX complementation. 740 compounds, 99% hits. inhibition, % at 8 µM;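 active = mean inhibition of the luminescence signal across two replicates at or above 26 percent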
HIF-2a conf: HIF-2a reporter inhibitor retest, confirmation, luminescence, 786-0 RCC cells. 1,800 compounds, 56% hits. HIF-2a luciferase reporter luminescence, overnight. inhibition, % at 18.8 µM. shares compounds with HIF-2a block;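 active = mean inhibition across four replicates of at least 40 percent at the single tested concentration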
HIF-1a counter: HIF-1a luciferase reporter signal reduction – MiaPaCa-2 cells, single concentration, counter-screen for HIF-2a inhibitor project, confirmation; 1,800 compounds, 72% hits; MiaPaCa-2 HIF-1a luciferase reporter, desferoxamine, overnight; inhibition, % at 18.8 µM; shares compounds with HIF-2a block; AID 651589, 2012;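 active = mean inhibition of the reporter signal across four replicates at the single tested dose of 50% or more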
Active calls of the source: *; · = not tested or not shown. Only some compounds are listed: those with a hit (about 4% of all), similar ones and a draw of the others.

SMILES	TROY NFkB inh	TWEAK-Fn14 inh	Peg3 promoter	KKLEB tox	HIF-2a block	CF NFkB inh	HIF-2a conf	HIF-1a counter	others
COc1ccc(-c2oc3ccccc3c(=O)c2OCC(=O)O)cc1	-4.1	17.8	-4.9	7.4	7.2	-6.3	·	·
Cc1cc(C)c(C#N)c(Sc2nc(C)c([N+](=O)[O-])c(C)c2C#N)n1	49.4	82.0*	98.3*	-27.5	89.8*	7.8	25.9	40.2
CC1=C(C)/C(=N\OS(=O)(=O)c2ccccc2)C=CC1=O	-20.2	29.5	105.5*	4.0	85.7*	-11.8	·	·	Mdm2-MdmX confirm=103.2*
Cc1nn(-c2ccccc2)c(C)c1NS(=O)(=O)c1ccccc1	2.9	5.2	16.0	6.2	41.3*	2.6	33.9	13.6
NS(=O)(=O)c1ccc(Sc2nc3ccccc3s2)c([N+](=O)[O-])c1	16.7	83.7*	36.6	-52.6*	15.8	82.5*	·	·	Mdm2-MdmX confirm=97.0*
CCC(C)NC(=S)Nc1ccc(C(=O)OC)cc1 (configuration not stated)	-32.2	27.9	-89.0	2.9	-58.9	-3.2	·	·
COc1ccc(-c2oc3ncnc(NCCN4CCOCC4)c3c2-c2ccc(OC)cc2)cc1	15.6	33.0	51.0*	-31.4	46.6*	35.7	30.2	89.8*
Cc1ccccc1N(Cc1cc(=O)[nH]c2ccccc12)C(=O)CCl	-4.6	69.7*	57.6*	-10.9	27.2	33.8	·	·	Mdm2-MdmX confirm=102.2*
C=C1C(=O)C23CCC4C(C)(C(=O)OC)CCCC4(C)C2CCC1(O)C3 (configuration not stated)	87.6*	98.2*	101.1*	-102.3*	91.3*	101.3*	98.6*	102.9*
CCOCCCNC(=O)c1cn(CC)c2ccc(S(=O)(=O)N(C)C3CCCCC3)cc2c1=O	-0.2	-11.5	17.6	-3.5	15.5	1.1	·	·
COc1ccc2nc(/N=C\N(C)C)sc2c1	-27.5	-1.1	-54.8	-0.1	-73.2	2.8	·	·
COc1ccc(NC2c3ncccc3C(=O)N2Cc2cccs2)cc1 (configuration not stated)	12.1	-9.2	8.0	3.8	15.1	4.8	·	·
COc1ccc2cc(C#N)c(SCC(=O)N3CCCC3)nc2c1	-19.7	-18.5	-60.9	-3.5	-61.0	7.8	·	·
CC(C)(C)n1nc(-c2ccc(F)cc2)c2c(N)ncnc21	-26.2	-82.5	46.9	-7.9	43.3*	30.6	45.2*	22.2
COc1ccc(Br)cc1[C@H]1[C@H]2C=CC[C@@H](C)[C@@H]2C(=O)N1Cc1ccccc1	16.2	8.3	21.6	-29.9	43.7*	47.3	32.5	45.5
Cc1ccc(N2CC(C(=O)OCC(=O)c3ccc[nH]3)CC2=O)cc1 (configuration not stated)	-10.3	-15.5	5.8	4.5	1.9	2.5	·	·
COc1cccc(NC(=O)N(C)C[C@H]2Oc3cc(C#Cc4ccncc4)ccc3S(=O)(=O)N([C@H](C)CO)C[C@H]2C)c1	9.7	30.9	17.1	-15.9	43.0*	-2.3	18.9	38.1
Cc1[nH]c2ccccc2c1C(=O)CN1C(=O)NC2(CC(C)CC(C)(C)C2)C1=O (configuration not stated)	14.5	11.2	43.4	7.8	45.5*	-9.7	27.6	62.4*
COc1ccccc1OCCOCCOc1c(C)cc(C)cc1Br	-19.4	-16.1	7.6	4.0	2.7	4.6	·	·
CCN(CC)c1ccc(NC(=O)CCCCCN2C(=O)c3ccccc3C2=O)cc1	-16.7	-7.3	10.2	-3.6	12.1	-4.5	·	·
Cc1nc(Cl)sc1C(=O)Nc1ccc(C(C)(C)C)cc1	-60.3	-37.2	-41.8	-16.2	-48.4	3.5	·	·
Cc1ccc(C)c(C(=O)COC(=O)c2cc(S(=O)(=O)N3CCOCC3)ccc2F)c1	-1.4	-28.0	11.3	-5.9	19.5	2.5	·	·
COCCn1c(C)cc(C2=NNC(=Nc3ccccc3F)SC2)c1C	89.4*	105.4*	6.0	-4.0	77.9*	0.4	34.0	71.3*	Mdm2-MdmX confirm=80.0*
Cc1nn(C)cc1S(=O)(=O)Nc1ccc2c(c1)OCCO2	81.8*	77.2*	21.9	4.1	40.6*	-15.0	44.5*	55.9*
CCOC(=O)c1c(N)sc(C(=O)N2CCCCC2)c1C	13.4	-4.8	19.4	3.9	8.4	8.6	·	·
SMILES	TROY NFkB inh	TWEAK-Fn14 inh	Peg3 promoter	KKLEB tox	HIF-2a block	CF NFkB inh	HIF-2a conf	HIF-1a counter	others
Cc1ccc(/C=N/N=C2/NC(=O)C(CC(=O)N3CCOCC3)S2)cc1 (configuration not stated)	7.0	-2.7	7.5	2.8	9.8	-1.3	·	·
CN(C)CCCN(C(=O)c1ccc(S(=O)(=O)N(C)C)cc1)c1nc2cc3c(cc2s1)OCO3	-2.6	-11.3	-12.0	-15.5	-16.0	-28.3	·	·
C#CCn1c(S(=O)(=O)Cc2ccc(F)cc2)nc(-c2ccccc2)c1-c1ccccc1	11.9	-31.1	11.0	2.7	-5.6	8.8	·	·	Mdm2-MdmX confirm=101.2*
O=C(O)c1cc(S(=O)(=O)Nc2ccc3c(c2)OCCO3)c(Cl)cc1Cl	83.4*	91.1*	20.3	-5.2	41.7*	4.4	54.4*	70.6*
O=C(O)CCSCC(=O)c1ccc2c(c1)OCCO2	14.2	23.4	-24.4	2.3	57.5*	20.5	64.2*	44.8
COc1ccc(C2c3ccc4ccccc4c3Oc3ncn(CCCN(C)C)c(=N)c32)cc1 (configuration not stated)	-43.5	-189.1	112.1*	-17.7	93.1*	12.7	-1.7	104.6*	Mdm2-MdmX confirm=102.0*
CC(=O)[C@@]1(O)C(C)CC2C3C=C(C)C4=Cc5c(cnn5-c5ccccc5)C[C@]4(C)C3C(O)C[C@@]21C (some centres not stated)	52.8*	-35.3	64.3*	8.9	66.6*	87.9*	34.5	95.2*
